In PubChem BioAssay AID686921 (National Center for Advancing Translational Sciences (NCATS), 2013):
Active and inactive are the calls of the source. The call rests on the fitted dose curve; in most records, active means well fitted curve in the direction sought with a large enough effect; inconclusive means small, poorly fitted or top-dose-only effect, or another doubt; inactive means no such curve, though single readings can be large or run the other way.

Experiment: qHTS screen for inhibitors of ELG1-dependent DNA repair in human embryonic kidney (HEK293T) cells expressing luciferase-tagged ELG1: 5FU Viability Assay for probe SAR
Details: HEK293T ELG1-luc, CellTiter-Glo viability, 16 h; series mostly up to 46.1 µM
Source text: Cancer cells divide rapidly compared to normal cells in the body. During cell division, cancer cells need to duplicate their genome by DNA replication. The failure of genome duplication leads to cancer cells' death. Therefore, inhibitors of DNA replication could specifically kill cancer cells. Based on this concept, many chemotherapeutic agents were developed and have been used to treat cancer patients. However, there are a limited number of agents available in the clinical setting, and some of those that do exist have low efficacy and severe side effects. Therefore, if we can find the compounds that effectively block DNA replication either by directly damaging DNA or by inhibiting other cellular mechanisms, the options for cancer treatment will be broadened. With this in mind, we developed a quantitative high-throughput ELG1-luciferase reporter gene assay. Small molecules that specifically block ELG1 function in response to DNA damage can be identified by monitoring the suppression of luciferase activity. Since ELG1 defines a pathway for repairing DNA damage, agents blocking ELG1 function can be used to sensitize cancer cells to chemotherapeutic agents whose mechanism of action involves the induction of DNA damage. Cytotoxicity of the active compounds in the ELG1 qHTS assay (AID 493107) was assessed using the CellTiter-Glo Luminescent Cell Viability Assay kit (Promega, USA). CellTiter-Glo measures the intracellular ATP present in metabolically active cells using Ultra-Glo as the luciferase to detect ATP levels. In brief, the luciferase in the buffer catalyzes the oxidation of luciferin to oxyluciferin and light which is dependent on ATP. […] DMSO and wells with media alone were used as positive and negative controls, respectively. Inactivity to this assay is the desirable outcome. NIH Molecular Libraries Probe Production Network [MLPCN] NIH Chemical Genomics Center [NCGC] MLPCN Grant: R03 MH092164 Assay Provider: Kyungjae Myung, NHGRI, NIH
ELG1-luc HEK293T cells will be seeded in 1536-well plates at a density of 2,000 cells/well. Approximately 5 hours after plating, compounds will be added to the plate by pin tool transfer and 5-fluorouridine will be added by FRD dispenser (final concentration of 5-fluorouridine =10 µM). 16 hours following the addition of the compounds, cell viability will be measured using CellTiter Glo.

Structure (SMILES)	outcome
Fc1ccc(Nc2nc(-c3ccncc3Cl)nc3ccccc23)cc1F	inactive
Cc1nc2ccc(Nc3nc(-c4ccncc4)nc4ccccc34)cc2s1	inactive
Oc1ccc(Nc2nc(-c3ccncc3)nc3ccccc23)cc1F	inactive
Cc1cc(-c2nc(Nc3ccc(F)c(F)c3)c3ccccc3n2)ccn1	inactive
Fc1cc(Nc2nc(-c3ccncc3)nc3ccccc23)ccc1C(F)(F)F	inactive
COc1nccc(-c2nc(Nc3ccc(F)c(F)c3)c3ccccc3n2)c1OC	inactive
Cc1cc(-c2nc(Nc3ccc(F)c(F)c3)c3ccccc3n2)cc(C)n1	inactive
O=[N+]([O-])c1ccc(-c2nc(Nc3ccc(F)c(F)c3)c3ccccc3n2)cc1	inactive
O=c1cc(-c2nc(Nc3ccc(F)c(F)c3)c3ccccc3n2)cc[nH]1	inactive
Fc1cc(Nc2nc(-c3ccncc3)nc3ccccc23)ccc1-c1cn[nH]c1	inactive
N#Cc1cnccc1-c1nc(Nc2ccc(F)c(F)c2)c2ccccc2n1	inactive
Fc1cc(Nc2nc(-c3ccncc3)nc3ccccc23)ccc1OCC(F)(F)F	inactive
Fc1cc(Nc2nc(-c3ccncc3)nc3ccccc23)ccc1N1CCNCC1	inactive
CSc1ccccc1-c1ccc(Nc2nc(-c3ccncc3)nc3ccccc23)cc1F	inactive
Fc1cc(Nc2nc(-c3ccncc3)nc3ccccc23)ccc1-c1ccc2[nH]ncc2c1	inactive
COc1ccc(-c2ccc(Nc3nc(-c4ccncc4)nc4ccccc34)cc2F)cc1F	inactive
Cc1cnccc1-c1nc(Nc2ccc(F)c(F)c2)c2ccccc2n1	inactive
Fc1cccc(-c2ccc(Nc3nc(-c4ccncc4)nc4ccccc34)cc2F)c1	inactive
COc1cc(-c2nc(Nc3ccc(F)c(F)c3)c3ccccc3n2)c(F)cn1	inactive
Fc1ccc(Nc2nc(-c3ccncc3F)nc3ccccc23)cc1F	inactive

Structure (SMILES)	outcome
COc1cc(Nc2nc(-c3ccncc3)nc3ccccc23)ccc1F	inactive
COc1cc(Nc2nc(-c3ccncc3)nc3ccccc23)ccc1Cl	inactive
Fc1ccc(Nc2nc(-c3ccnc(C(F)(F)F)c3)nc3ccccc23)cc1F	inactive
Fc1cc(Nc2nc(-c3ccncc3)nc3ccccc23)ccc1N1CCCCC1	inactive
Fc1cc(Nc2nc(-c3ccncc3)nc3ccccc23)ccc1-n1cncn1	inactive
Nc1cc(-c2nc(Nc3ccc(F)c(F)c3)c3ccccc3n2)ccn1	inactive
COc1nccc(-c2nc(Nc3ccc(F)c(F)c3)c3ccccc3n2)c1Cl	inactive
Fc1ccc(-c2ccc(Nc3nc(-c4ccncc4)nc4ccccc34)cc2F)c(F)c1	inactive
COc1ccc(Nc2nc(-c3ccncc3)nc3ccccc23)cc1F	inactive
Fc1cc(Nc2nc(-c3ccncc3)nc3ccccc23)ccc1-c1cccc(C(F)(F)F)c1	inactive
Fc1cc(Nc2nc(-c3ccncc3)nc3ccccc23)ccc1-c1ccnc(C(F)(F)F)c1	inactive
Fc1cccc(Nc2nc(-c3ccncc3)nc3ccccc23)c1	inactive
CCOC(=O)c1ccc2c(c1)c(C(C)=O)c(C)n2-c1ccc(OC)cc1	inactive
COc1ccc(-n2c(C)c(C(C)=O)c3cc(O)ccc32)cc1	inactive
Fc1cc(-c2nc(Nc3ccc(F)c(F)c3)c3ccccc3n2)ccn1	inactive
Fc1cc(Nc2nc(-c3ccncc3)nc3ccccc23)ccc1-c1ccncc1	inactive
Fc1ccc(-c2ccc(Nc3nc(-c4ccncc4)nc4ccccc34)cc2F)cc1	inactive
Fc1cc(Nc2nc(-c3ccncc3)nc3ccccc23)ccc1-c1cccc(OC(F)F)c1	inactive
Fc1cc(Nc2nc(-c3ccncc3)nc3ccccc23)ccc1-c1cccc(OC(F)(F)F)c1	inactive
Fc1ccc(Nc2cc(-c3ccccc3)nc(-c3ccncc3)n2)cc1F	inactive
